Activity calls are given as the source filed them. The calls were made as follows: active = hit-call score of the fitted dose curve at least 0.9, where 1 is the maximum; inactive = score below 0.9.
Key:
[1] = ATG_GLI_CIS: Attagene CIS-FACTORIAL HepG2 Assay for human Zinc Finger Protein GLI1 (AID 2282945); details: HepG2, Attagene cis-factorial reporter mRNA, GLI element; actives raise or lower the signal
In short: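 HepG2 cells transiently transfected with cis-promoter multiplexed reporter units report endogenous transcription factor activity. After 24 h chemical exposure, reporter mRNA was quantified by RT-PCR, 6-FAM labelling, HpaI digestion and capillary electrophoresis, with bidirectional fitting against DMSO.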

[2] = target: Bile acid receptor (Homo sapiens) (UniProt Q96RI1); assay: ATG_IR1_CIS: Attagene CIS-FACTORIAL HepG2 Assay for human Nuclear Receptor Subfamily 1 Group H Member 4 (NR1H4), IR1 submotif (AID 2282946); details: IR1 reporter transcription, actives raise or lower the signal
In short: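 Transient MRTU transfection, HepG2; 24 h dosing; RNA → RT-PCR → 6-FAM primer extension → HpaI digest → capillary electrophoresis fluorescence. Gain/loss of signal fitted relative to DMSO.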

[3] = ATG_GRE_CIS: Attagene CIS-FACTORIAL HepG2 Assay for human Glucocorticoid Response Elements (GRE) (AID 2282947); details: HepG2 GRE cis-reporter, Attagene multiplex mRNA; actives raise or lower the signal
In short: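 Following 24 h chemical exposure of transiently transfected HepG2 cells, total RNA was reverse-transcribed and reporter cDNA amplified, fluorescently labelled and sized by capillary electrophoresis. Signal gain or loss was fitted relative to DMSO vehicle.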

[4] = ATG_ISRE_CIS: Attagene CIS-FACTORIAL HepG2 Assay for human Interferon Regulatory Factor 1 (IRF1) binding to an Interferon-Stimulated Response Element (ISRE) (AID 2282948); details: HepG2 ISRE cis-reporter (Attagene), mRNA transcription readout; actives raise or lower the signal
In short: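 Cell-based cis-reporter assay; HepG2; 24 h exposure; reporter mRNA by RT-PCR plus capillary electrophoresis fluorescence; activity in either direction scored relative to DMSO.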

[5] = ATG_M_32_CIS: Attagene CIS-FACTORIAL HepG2 Assay for M32 Transcription Factor (Internal Marker) (AID 2282949); details: HepG2 Attagene cis-factorial M32 reporter, mRNA; actives raise or lower the signal;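 also: background control marker of the multiplexed CIS panel rather than a real target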
In short: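 HepG2 cells transiently transfected with multiplexed cis-regulated reporter units, dosed 24 h. Reporter mRNA quantified by RT-PCR, 6-FAM labelling, HpaI digestion and capillary electrophoresis; bidirectional fit vs DMSO.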

[6] = ATG_M_06_CIS: Attagene CIS-FACTORIAL HepG2 Assay for M06 Transcription Factor (Internal Marker) (AID 2282950); details: HepG2 Attagene CIS-FACTORIAL M06 internal marker reporter; actives raise or lower the signal
In short: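 Cells (HepG2, transiently carrying cis-driven reporter units) receive chemical for 24 h before RNA isolation. Reporter cDNA is PCR-amplified, FAM-labelled by primer extension, HpaI-digested and sized on a capillary analyser.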

[7] = target: Hypoxia-inducible factor 1-alpha (Homo sapiens) (UniProt Q16665); assay: ATG_HIF1a_CIS: Attagene CIS-FACTORIAL HepG2 Assay for human Hypoxia Inducible Factor 1 (HIF1A) (AID 2282951); details: HepG2 Attagene cis-factorial HIF1a reporter transcription; actives raise or lower the signal
In short: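 Activity is fitted in both directions relative to DMSO. Reporter transcripts are read by RT-PCR, fluorescent primer extension and capillary electrophoresis after 24 h chemical treatment. The cells are HepG2 carrying transiently transfected cis-element-driven reporter units responding to endogenous factors.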

[8] = target: Heat shock factor protein 1 (Homo sapiens) (UniProt Q00613); assay: ATG_HSE_CIS: Attagene CIS-FACTORIAL HepG2 Assay for human Heat Shock Transcription Factor 1 (HSE) (AID 2282953); details: HepG2 HSE cis-reporter, Attagene RNA transcription; actives raise or lower the signal
In short: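 Liver-derived HepG2 cells carry transiently introduced multiple reporter units governed by cis promoters. Reporter RNA measured 24 h post-dose through reverse transcription, PCR amplification, fluorescent labelling and capillary electrophoresis, normalised to DMSO.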

[9] = ATG_MRE_CIS: Attagene CIS-FACTORIAL HepG2 Assay for human Metal Responsive Element (MRE) (AID 2282954); details: HepG2 MRE cis-reporter transcription, Attagene multiplex; actives raise or lower the signal
In short: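 Step one: transfect HepG2 with cis-regulated reporter units. Step two: dose 24 h. Step three: isolate RNA, RT-PCR, 6-FAM label, HpaI digest, capillary electrophoresis. Fit bidirectionally to DMSO.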

[10] = target: Paired box protein Pax-6 (Homo sapiens) (UniProt P26367); assay: ATG_Pax6_CIS: Attagene CIS-FACTORIAL HepG2 Assay for human Paired Box 6 (PAX6) (AID 2282956); details: HepG2 CIS-FACTORIAL PAX6 reporter transcription, RNA readout; actives raise or lower the signal
In short: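 Multiplexed cis-reporter HepG2 system; 24 h treatment; reporter mRNA read by RT-PCR/CE fluorescence; bidirectional fit vs DMSO.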

[11] = ATG_PXRE_CIS: Attagene CIS-FACTORIAL HepG2 Assay for human Pregnane X Receptor Element (PXRE) (AID 2282957); details: HepG2 Attagene CIS-FACTORIAL PXRE reporter, mRNA; actives raise or lower the signal
In short: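 Transiently transfected HepG2 cells were dosed and incubated for 24 h. RNA was then isolated, DNase-treated, reverse-transcribed and reporter sequences amplified. Labeled, HpaI-digested fragments were quantified by capillary electrophoresis against DMSO.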

[12] = ATG_PPRE_CIS: Attagene CIS-FACTORIAL HepG2 Assay for human Peroxisome Proliferator-activated Response Element (PPRE) (AID 2282958); details: HepG2 PPRE cis-element reporter, Attagene transcription factor profiling; actives raise or lower the signal
In short: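 Endogenous PPRE-driven transcription is measured in HepG2 cells carrying transfected multi-reporter constructs. Reporter transcripts are quantified by RT-PCR, HpaI digestion and capillary electrophoresis 24 h after dosing. DMSO baseline, bidirectional fit.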

[13] = ATG_Sox_CIS: Attagene CIS-FACTORIAL HepG2 Assay for human SRY-box transcription factor (SOX) (AID 2282960); details: HepG2 Attagene cis-factorial SOX reporter, mRNA; actives raise or lower the signal
In short: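 Reporter transcripts, measured by RT-PCR and capillary electrophoresis of labelled fragments, report endogenous SOX transcription factor activity. Transiently transfected human HepG2 cells receive chemical for 24 h; changes in either direction are fitted relative to DMSO.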

[14] = target: Transcription factor Sp1 (Homo sapiens) (UniProt P08047); assay: ATG_Sp1_CIS: Attagene CIS-FACTORIAL HepG2 Assay for human Specificity Protein 1 (Sp1) (AID 2282961); details: HepG2 Sp1 cis-reporter transcription, actives raise or lower the signal
In short: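 Read-out is reporter transcript level, measured by RT-PCR and fluorescent capillary electrophoresis after 24 h chemical treatment. System: transiently transfected HepG2 cells reporting endogenous transcription factor activity; gain or loss fitted against DMSO baseline.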

[15] = target: Signal transducer and activator of transcription 3 (Homo sapiens) (UniProt P40763); assay: ATG_STAT3_CIS: Attagene CIS-FACTORIAL HepG2 Assay for human Signal Transducer and Activator of Transcription 3 (STAT3) (AID 2282963); details: HepG2, Attagene cis-factorial STAT3 reporter transcription; actives raise or lower the signal
In short: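 Transcript-level reporter assay. HepG2 transient MRTU transfection, 24 h exposure, fluorescence detection after RT-PCR and CE; DMSO baseline.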

[16] = ATG_TA_CIS: Attagene CIS-FACTORIAL HepG2 Assay for human TA Basal Promoter (AID 2282964); details: HepG2 Attagene CIS-factorial TA basal promoter reporter; actives raise or lower the signal
In short: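 Background internal-marker endpoint from a 52-component HepG2 cis-reporter panel. Cells treated 24 h; reporter transcripts quantified via RT-PCR and CE fluorescence against DMSO baseline.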

[17] = target: Hepatocyte nuclear factor 6 (Homo sapiens) (UniProt Q9UBC0); assay: ATG_HNF6_CIS: Attagene CIS-FACTORIAL HepG2 Assay for human Hepatocyte Nuclear Factor 6 (HNF6) (AID 2282952); details: HepG2 Attagene cis-factorial HNF6 reporter transcription; actives raise or lower the signal
In short: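 Reporter mRNA induction or loss in HepG2 after 24 h exposure; transient cis-MRTU transfection; fragments quantified by capillary electrophoresis; bidirectional analysis, DMSO as negative control.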

[18] = ATG_SREBP_CIS: Attagene CIS-FACTORIAL HepG2 Assay for human Sterol Regulatory Element Binding (SREBP) (AID 2282962); details: HepG2 Attagene cis-factorial SREBP reporter, mRNA; actives raise or lower the signal
In short: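 mRNA induction of transfected cis-promoter reporters in HepG2 cells, 24 h post-dose. Detection: RT-PCR with 6-FAM-labelled products, HpaI digest, capillary electrophoresis. DMSO served as negative control and baseline.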

Chain of Hypoxia-inducible factor 1-alpha (Homo sapiens) (Q16665 whole entry, looked up): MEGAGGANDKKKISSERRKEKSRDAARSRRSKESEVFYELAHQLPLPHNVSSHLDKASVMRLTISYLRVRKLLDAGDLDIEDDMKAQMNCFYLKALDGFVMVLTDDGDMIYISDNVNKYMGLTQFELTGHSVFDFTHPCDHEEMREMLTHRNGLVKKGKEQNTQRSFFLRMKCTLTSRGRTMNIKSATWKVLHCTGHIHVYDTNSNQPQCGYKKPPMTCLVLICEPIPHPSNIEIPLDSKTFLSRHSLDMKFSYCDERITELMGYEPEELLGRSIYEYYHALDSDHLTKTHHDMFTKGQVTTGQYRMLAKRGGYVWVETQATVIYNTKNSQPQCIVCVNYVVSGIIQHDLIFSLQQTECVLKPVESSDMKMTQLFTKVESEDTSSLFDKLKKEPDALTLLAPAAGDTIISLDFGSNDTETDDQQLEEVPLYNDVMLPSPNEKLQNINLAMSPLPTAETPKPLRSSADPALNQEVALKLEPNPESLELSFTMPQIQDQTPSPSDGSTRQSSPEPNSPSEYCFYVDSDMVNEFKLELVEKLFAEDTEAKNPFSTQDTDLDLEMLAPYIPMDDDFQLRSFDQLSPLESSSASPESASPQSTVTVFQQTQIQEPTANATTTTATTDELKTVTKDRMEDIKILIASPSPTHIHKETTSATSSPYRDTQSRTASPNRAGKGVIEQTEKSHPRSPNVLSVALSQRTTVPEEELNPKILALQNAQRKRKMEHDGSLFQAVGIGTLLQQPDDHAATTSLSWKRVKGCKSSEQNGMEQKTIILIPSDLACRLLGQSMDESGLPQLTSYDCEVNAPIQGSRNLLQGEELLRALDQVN
Chain of Transcription factor Sp1 (Homo sapiens) (P08047 whole entry, looked up): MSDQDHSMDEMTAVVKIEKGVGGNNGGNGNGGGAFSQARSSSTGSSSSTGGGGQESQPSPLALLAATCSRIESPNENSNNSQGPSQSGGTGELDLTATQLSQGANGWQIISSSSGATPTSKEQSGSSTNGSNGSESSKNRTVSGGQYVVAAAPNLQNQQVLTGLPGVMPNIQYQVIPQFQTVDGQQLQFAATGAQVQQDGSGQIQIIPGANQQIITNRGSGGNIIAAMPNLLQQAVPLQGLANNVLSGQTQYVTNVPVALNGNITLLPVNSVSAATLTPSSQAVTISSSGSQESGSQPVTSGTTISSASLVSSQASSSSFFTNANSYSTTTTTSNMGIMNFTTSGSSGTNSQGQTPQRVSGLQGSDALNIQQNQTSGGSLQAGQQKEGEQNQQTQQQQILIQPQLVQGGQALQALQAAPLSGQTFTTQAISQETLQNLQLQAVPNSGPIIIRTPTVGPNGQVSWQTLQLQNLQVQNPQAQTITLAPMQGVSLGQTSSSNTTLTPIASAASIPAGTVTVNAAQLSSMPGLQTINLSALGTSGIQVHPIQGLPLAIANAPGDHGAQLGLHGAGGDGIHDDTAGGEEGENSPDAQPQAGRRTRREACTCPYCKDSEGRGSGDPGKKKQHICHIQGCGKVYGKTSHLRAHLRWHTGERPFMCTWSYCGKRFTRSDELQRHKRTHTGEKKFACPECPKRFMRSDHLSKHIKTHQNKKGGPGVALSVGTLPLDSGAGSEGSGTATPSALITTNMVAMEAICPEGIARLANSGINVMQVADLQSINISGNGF
Chain of Signal transducer and activator of transcription 3 (Homo sapiens) (P40763 whole entry, looked up): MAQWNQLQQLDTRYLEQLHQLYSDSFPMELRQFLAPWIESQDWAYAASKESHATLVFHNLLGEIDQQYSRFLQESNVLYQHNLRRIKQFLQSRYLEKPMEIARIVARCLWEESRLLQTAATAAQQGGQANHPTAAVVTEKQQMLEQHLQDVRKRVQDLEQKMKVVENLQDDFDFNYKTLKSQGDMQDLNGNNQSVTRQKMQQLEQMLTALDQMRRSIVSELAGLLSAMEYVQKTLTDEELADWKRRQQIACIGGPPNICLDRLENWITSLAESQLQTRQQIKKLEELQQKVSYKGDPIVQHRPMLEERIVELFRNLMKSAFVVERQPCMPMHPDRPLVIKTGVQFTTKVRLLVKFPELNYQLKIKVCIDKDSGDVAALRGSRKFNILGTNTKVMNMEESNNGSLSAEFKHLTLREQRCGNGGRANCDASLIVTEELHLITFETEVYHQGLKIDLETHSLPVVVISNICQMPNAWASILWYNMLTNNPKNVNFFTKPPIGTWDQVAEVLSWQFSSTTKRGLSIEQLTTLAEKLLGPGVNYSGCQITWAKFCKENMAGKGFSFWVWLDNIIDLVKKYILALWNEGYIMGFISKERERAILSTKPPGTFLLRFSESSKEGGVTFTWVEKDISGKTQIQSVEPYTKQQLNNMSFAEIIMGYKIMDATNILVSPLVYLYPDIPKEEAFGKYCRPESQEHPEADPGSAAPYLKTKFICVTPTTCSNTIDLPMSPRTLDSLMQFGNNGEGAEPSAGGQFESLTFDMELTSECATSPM
Chain of Bile acid receptor (Homo sapiens) (Q96RI1 whole entry, looked up): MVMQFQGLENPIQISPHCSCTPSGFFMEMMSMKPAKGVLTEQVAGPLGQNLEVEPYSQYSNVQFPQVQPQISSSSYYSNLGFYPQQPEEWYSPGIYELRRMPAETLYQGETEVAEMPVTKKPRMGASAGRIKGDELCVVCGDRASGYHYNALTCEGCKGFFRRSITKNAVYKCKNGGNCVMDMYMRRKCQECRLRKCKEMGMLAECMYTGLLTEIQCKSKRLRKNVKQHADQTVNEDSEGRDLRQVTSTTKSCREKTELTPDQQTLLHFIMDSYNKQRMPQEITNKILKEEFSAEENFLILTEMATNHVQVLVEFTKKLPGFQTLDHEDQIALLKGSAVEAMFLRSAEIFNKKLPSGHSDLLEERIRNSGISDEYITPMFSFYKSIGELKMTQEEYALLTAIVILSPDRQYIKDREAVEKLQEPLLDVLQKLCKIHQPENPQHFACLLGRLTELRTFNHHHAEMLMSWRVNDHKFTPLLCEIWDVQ
Chain of Heat shock factor protein 1 (Homo sapiens) (Q00613 whole entry, looked up): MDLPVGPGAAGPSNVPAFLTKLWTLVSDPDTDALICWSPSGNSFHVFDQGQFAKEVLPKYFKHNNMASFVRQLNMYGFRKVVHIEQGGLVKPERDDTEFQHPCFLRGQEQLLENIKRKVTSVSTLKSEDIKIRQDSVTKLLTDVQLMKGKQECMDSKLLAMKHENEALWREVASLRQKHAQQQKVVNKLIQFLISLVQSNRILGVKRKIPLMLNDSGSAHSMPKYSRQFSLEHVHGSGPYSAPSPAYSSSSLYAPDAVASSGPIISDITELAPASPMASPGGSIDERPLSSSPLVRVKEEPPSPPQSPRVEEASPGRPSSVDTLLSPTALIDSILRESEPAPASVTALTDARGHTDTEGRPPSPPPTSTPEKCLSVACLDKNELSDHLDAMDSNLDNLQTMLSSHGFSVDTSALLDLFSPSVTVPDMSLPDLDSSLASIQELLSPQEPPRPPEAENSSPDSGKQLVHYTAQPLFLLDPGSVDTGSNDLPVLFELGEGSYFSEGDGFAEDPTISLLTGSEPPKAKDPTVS
Chain of Paired box protein Pax-6 (Homo sapiens) (P26367 whole entry, looked up): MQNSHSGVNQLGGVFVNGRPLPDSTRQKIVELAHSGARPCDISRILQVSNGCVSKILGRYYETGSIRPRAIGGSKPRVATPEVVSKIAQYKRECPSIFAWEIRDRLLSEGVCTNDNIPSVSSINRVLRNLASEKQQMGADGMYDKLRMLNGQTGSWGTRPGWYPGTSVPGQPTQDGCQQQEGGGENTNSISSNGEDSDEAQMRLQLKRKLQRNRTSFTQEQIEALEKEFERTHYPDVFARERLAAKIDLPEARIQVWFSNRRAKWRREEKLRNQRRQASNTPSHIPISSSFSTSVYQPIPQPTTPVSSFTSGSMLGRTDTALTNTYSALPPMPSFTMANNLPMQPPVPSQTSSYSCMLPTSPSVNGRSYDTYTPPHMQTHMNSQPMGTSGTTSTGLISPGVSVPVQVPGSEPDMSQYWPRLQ
Chain of Hepatocyte nuclear factor 6 (Homo sapiens) (Q9UBC0 whole entry, looked up, the tested form may be a part): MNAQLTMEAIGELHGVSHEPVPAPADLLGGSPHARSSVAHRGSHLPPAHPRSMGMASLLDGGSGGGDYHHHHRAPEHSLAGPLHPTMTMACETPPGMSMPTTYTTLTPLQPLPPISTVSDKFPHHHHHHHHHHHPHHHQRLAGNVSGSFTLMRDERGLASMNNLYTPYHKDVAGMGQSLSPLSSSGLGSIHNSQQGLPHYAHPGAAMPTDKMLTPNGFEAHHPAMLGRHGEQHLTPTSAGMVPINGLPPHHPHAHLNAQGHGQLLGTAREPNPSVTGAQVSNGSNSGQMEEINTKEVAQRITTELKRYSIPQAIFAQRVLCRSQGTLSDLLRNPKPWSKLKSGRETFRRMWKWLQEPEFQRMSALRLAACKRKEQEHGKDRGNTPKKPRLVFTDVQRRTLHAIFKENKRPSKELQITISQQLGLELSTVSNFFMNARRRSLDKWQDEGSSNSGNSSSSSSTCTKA

CC(C)(C)C(O)/C(=C\c1ccc(Cl)cc1Cl)n1cncn1 (configuration not stated)
outcome [1]: inactive | outcome [2]: inactive | outcome [3]: inactive | outcome [4]: inactive | outcome [5]: inactive | outcome [6]: inactive | outcome [7]: inactive | outcome [8]: inactive | AC50 [9]: 5 µM (active) | outcome [10]: inactive | AC50 [11]: 5 µM (active) | outcome [12]: inactive | outcome [13]: inactive | outcome [14]: inactive | outcome [15]: inactive | outcome [16]: inactive

COc1nn(CSP(=S)(OC)OC)c(=O)s1
outcome [1]: inactive | outcome [2]: inactive | outcome [3]: inactive | outcome [4]: inactive | outcome [5]: inactive | outcome [7]: inactive | outcome [17]: inactive | outcome [8]: inactive | outcome [9]: inactive | outcome [10]: inactive | AC50 [11]: 15.6 µM (active) | outcome [12]: inactive | outcome [13]: inactive | outcome [14]: inactive | outcome [15]: inactive | outcome [16]: inactive

CCCN(CCC)c1c([N+](=O)[O-])cc(C(F)(F)F)cc1[N+](=O)[O-]
outcome [1]: inactive | outcome [2]: inactive | outcome [4]: inactive | outcome [5]: inactive | outcome [6]: inactive | outcome [7]: inactive | outcome [8]: inactive | outcome [9]: inactive | outcome [10]: inactive | AC50 [11]: 6.82 µM (active) | outcome [12]: inactive | outcome [13]: inactive | outcome [14]: inactive | outcome [15]: inactive | outcome [16]: inactive

COc1cc(OC)nc(NC(=O)NS(=O)(=O)c2cc(NC=O)ccc2C(=O)N(C)C)n1
outcome [1]: inactive | outcome [2]: inactive | outcome [3]: inactive | outcome [4]: inactive | outcome [5]: inactive | outcome [7]: inactive | outcome [17]: inactive | outcome [8]: inactive | outcome [9]: inactive | outcome [10]: inactive | AC50 [11]: 17.1 µM (active) | outcome [12]: inactive | outcome [13]: inactive | outcome [14]: inactive | outcome [18]: inactive | outcome [15]: inactive | outcome [16]: inactive

CCN(CC)C(=O)SCc1ccc(Cl)cc1
outcome [1]: inactive | outcome [2]: inactive | outcome [3]: inactive | outcome [4]: inactive | outcome [5]: inactive | outcome [7]: inactive | outcome [8]: inactive | AC50 [9]: 65.9 µM (active) | outcome [10]: inactive | AC50 [11]: 4.49 µM (active) | outcome [13]: inactive | outcome [14]: inactive | outcome [18]: inactive | outcome [15]: inactive | outcome [16]: inactive

N#Cc1c(Cl)c(Cl)c(Cl)c(C#N)c1Cl
outcome [1]: inactive | outcome [2]: inactive | outcome [3]: inactive | outcome [4]: inactive | outcome [5]: inactive | outcome [6]: inactive | outcome [7]: inactive | outcome [17]: inactive | outcome [8]: inactive | outcome [9]: inactive | outcome [10]: inactive | AC50 [11]: 0.121 µM (active) | outcome [12]: inactive | outcome [13]: inactive | outcome [14]: inactive | outcome [18]: inactive | outcome [15]: inactive | outcome [16]: inactive
